Several values for one entry are separate records, joined by “and”; a condition that tells them apart may be missing. Equal entries are not always repeated. Records with an inconclusive call do not appear. Entries that show only a call come without a potency. The source holds several records for some structures; these can differ, active in one and inactive in another. Activity calls are given as the source filed them. The call rests on the fitted dose curve; in most records, active means well fitted curve in the direction sought with a large enough effect; inconclusive means small, poorly fitted or top-dose-only effect, or another doubt; inactive means no such curve, though single readings can be large; an effect the other way counts as inactive or inconclusive.

A short description of one assay: Identifying Small Molecule Inhibitors of Pancreatic Cancer Stem Cells (A278, Adherent) (AID 1259361). Further: nearly all actives have a fitted effect of over 35% in size. Conditions: series mostly up to 46.1 µM. The gist of the method:
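Cytotoxicity read by CellTiter-Glo luminescence after 48 h compound exposure at 37C; percent activity scaled between DMSO-treated cells and cell-free wells. Spheroid formats used cells pre-formed 14 days in stem cell media on hydrogel.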
`CN(C)c1ccc(Nc2nc(N)n(C(=O)c3c(F)cccc3F)n2)cc1`: the IC50 (viability decrease) was 16.6 µM (active).

Turning to `COc1ccc(CC2=NN3C([C@@H](CCc4ccccc4)[C@@H](C)O)=NC(C)C3C(=O)N2)cc1OC` (stereo partly drawn), the IC50 (viability decrease) is 23.5 µM (active).

`CC[C@H](Nc1ncnc2nc[nH]c12)c1nc2cccc(F)c2c(=O)n1-c1ccccc1`: the IC50 (viability decrease) is 20.9 µM (active).

Regarding `Cc1ccc(-n2nc(C(C)(C)C)cc2NC(=O)Nc2ccc(OCCN3CCOCC3)c3ccccc23)cc1`, the IC50 (viability decrease) was 18.7 µM (active).

Take `Cc1cc2c(C(C)C)c(O)c(O)c(C=O)c2c(O)c1-c1c(C)cc2c(C(C)C)c(O)c(O)c(C=O)c2c1O`: the IC50 (viability decrease) is 26.4 µM (active).

For the compound `CNCc1ccc(-c2[nH]c3cc(F)cc4c3c2CCNC4=O)cc1`, the IC50 (viability decrease) is 20.9 µM (active).

Regarding `CCC(C)(C)C(=O)O[C@H]1C[C@@H](C)C=C2C=C[C@H](C)[C@H](CC[C@@H]3C[C@@H](O)CC(=O)O3)[C@H]21`, the IC50 (viability decrease) is 3.17 µM (active).

Turning to `COc1ccc(C2=N[C@H](c3ccc(Cl)cc3)[C@H](c3ccc(Cl)cc3)N2C(=O)N2CCNC(=O)C2)c(OC(C)C)c1`, the IC50 (viability decrease) is 18.7 µM (active).

As for `COCC(=O)NCC=Cc1ccc2ncnc(Nc3ccc(Oc4ccc(C)nc4)c(C)c3)c2c1`, the IC50 (viability decrease) was 20.9 µM (active).

For `C[C@@H]1CN(Cc2ccc(F)cc2)[C@@H](C)CN1C(=O)c1cc2c(C(=O)C(=O)N(C)C)cn(C)c2cc1Cl`, the IC50 (viability decrease) is 20.9 µM (active).

As for `Cc1oncc1C(=O)Nc1ccc(C(F)(F)F)cc1`, the IC50 (viability decrease) is 11.8 µM (active).

The nature of another assay: Identifying Small Molecule Inhibitors of Pancreatic Cancer Stem Cells (Panc1, Adherent) (AID 1259362). Further: potency means the concentration at half of the fitted maximal effect. Conditions: Potency: viability; series mostly up to 46.1 µM. The gist of the method:
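Luminescent ATP readout (CellTiter-Glo) quantifies surviving cells after a 48 h drug incubation. Normalization uses DMSO wells as no inhibition and media-only wells as full inhibition; bortezomib served as positive control.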
Regarding `COc1ccc(CCN2CCN(CCCc3ccccc3)CC2)cc1OC`, the Potency result is “inactive”.

Take `COc1ccc(CC2=NN3C([C@@H](CCc4ccccc4)[C@@H](C)O)=NC(C)C3C(=O)N2)cc1OC` (stereo partly drawn): the Potency entry was “inactive”.

As to `CC[C@H](Nc1ncnc2nc[nH]c12)c1nc2cccc(F)c2c(=O)n1-c1ccccc1`, the Potency result was “inactive”.

Consider `C/C(=C\C(=O)Nc1ccccc1C(=O)O)c1ccc2ccccc2c1`, for which the Potency entry is “inactive”.

Turning to `CNCc1ccc(-c2[nH]c3cc(F)cc4c3c2CCNC4=O)cc1`, the Potency entry was “inactive”.

Consider `C[C@]12CCC(=O)C=C1CC[C@@H]1[C@@H]2[C@@H](O)C[C@@]2(C)[C@H]1CC[C@]2(O)C(=O)CO`, for which the Potency result was “inactive”.

As for `Cc1ccnc(NS(=O)(=O)c2ccc(NC(=O)Nc3ccc(S(=O)(=O)Nc4nccc(C)n4)cc3)cc2)n1`, the Potency was 0.0235 µM (active).

With `COc1ccc(C2=N[C@H](c3ccc(Cl)cc3)[C@H](c3ccc(Cl)cc3)N2C(=O)N2CCNC(=O)C2)c(OC(C)C)c1`, the Potency result is “inactive”.

As for `Cc1cc2c(F)c(Oc3ncnn4cc(OC[C@@H](C)O)c(C)c34)ccc2[nH]1`, the Potency result is “inactive”.

With `CCOC(=O)N[C@@H]1CC[C@@H]2[C@@H](C1)C[C@H]1C(=O)O[C@H](C)[C@H]1[C@@H]2C=Cc1ccc(-c2cccc(F)c2)cn1`, the Potency entry is “inactive”.

The next assay is described as follows: P-glycoprotein substrates identified in KB-3-1 adenocarcinoma cell line, qHTS therapeutic library screen (AID 1346986). Further: nearly all actives have a fitted effect of over 60% in size.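 Further: potency means the concentration at half of the fitted maximal effect; potency is for cytotoxicity meaning loss of cell viability.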 Conditions: KB-3-1 parental cells viability, CellTiter-Glo, 72 h; series mostly up to 44.5 µM. The gist of the method:
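Counter-screen: cherry-picked hits retested in the KB pair and in HEK-293 pcDNA/MDR-19 cells ± tariquidar. Primary screen used 72 h CellTiter-Glo viability in KB-3-1 and KB-8-5-11.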
(In qHTS, concentration-response curves come from the screen itself.)
`COc1ccc([C@@H]2CC(=O)c3c(O)cc(O[C@@H]4O[C@H](CO[C@@H]5O[C@@H](C)[C@H](O)[C@@H](O)[C@@H]5O)[C@@H](O)[C@H](O)[C@@H]4O)cc3O2)cc1O`: the Potency entry was “inactive”.

Take `COc1cc(Nc2ncc3c(n2)-c2ccc(Cl)cc2C(c2c(F)cccc2OC)=NC3)ccc1C(=O)O`: the Potency is 0.103 µM (active).

On to `C1COC(NC(C2CC2)C2CC2)=N1`, for which the Potency result was “inactive”.

Turning to `OC(CCN1CCCCC1)(c1ccccc1)C1CC2C=CC1C2` (stereo not drawn), the Potency result was “inactive”.

Regarding `NC(N)=NC(=O)c1nc(Cl)c(N)nc1N`, the Potency entry is “inactive”.

With `CCOc1cc(N2CCC(O)CC2)ccc1Nc1ncc2c(n1)N(C)c1ccccc1C(=O)N2C`, the Potency was 8.2 µM (active).

Consider `CC[C@H](Nc1ncnc2nc[nH]c12)c1nc2cccc(F)c2c(=O)n1-c1ccccc1`, for which the outcome was “inactive [at 9.29 µM]”.

Regarding `Cc1ccc(-n2nc(C(C)(C)C)cc2NC(=O)Nc2ccc(OCCN3CCOCC3)c3ccccc23)cc1`, the Potency result is “inactive”.

With `CO[C@@H]1[C@H](N(C)C(=O)c2ccccc2)C[C@H]2O[C@]1(C)n1c3ccccc3c3c4c(c5c6ccccc6n2c5c31)C(=O)NC4`, the Potency was 1.3 µM (active).

With `Cc1ccnc(NS(=O)(=O)c2ccc(NC(=O)Nc3ccc(S(=O)(=O)Nc4nccc(C)n4)cc3)cc2)n1`, the Potency entry is “inactive”.

`Cc1cn[nH]c1`: the Potency entry is “inactive”.

With `NC(=O)c1cnccn1`, the Potency result is “inactive”.

On to `CC(C=CC1=C(C)CCCC1(C)C)=CC=CC(C)=CC(=O)O`, for which the Potency result was “inactive”.

The nature of the next assay: P-glycoprotein substrates identified in KB-8-5-11 adenocarcinoma cell line, qHTS therapeutic library screen (AID 1346987). Further: nearly all actives have a fitted effect of over 65% in size. Further: potency means the concentration at half of the fitted maximal effect. Conditions: KB-8-5-11 (P-gp overexpressing) viability, CellTiter-Glo, 72 h; series mostly up to 44.5 µM. The gist of the method:
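KB-8-5-11: colchicine-selected sub-line of KB-3-1 over-expressing P-gp; assay medium lacked colchicine. 72 h drug exposure at 37 degree C, CellTiter-Glo.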
Regarding `COc1ccc([C@@H]2CC(=O)c3c(O)cc(O[C@@H]4O[C@H](CO[C@@H]5O[C@@H](C)[C@H](O)[C@@H](O)[C@@H]5O)[C@@H](O)[C@H](O)[C@@H]4O)cc3O2)cc1O`, the Potency entry is “inactive”.

As to `COc1ccc(CCN2CCN(CCCc3ccccc3)CC2)cc1OC`, the Potency result was “inactive”.

Turning to `COc1cc(Nc2ncc3c(n2)-c2ccc(Cl)cc2C(c2c(F)cccc2OC)=NC3)ccc1C(=O)O`, the Potency was 0.0833 µM (active).

For `C1COC(NC(C2CC2)C2CC2)=N1`, the Potency entry is “inactive”.

Regarding `CC(C)(N)C(=O)N[C@H](COCc1ccccc1)C(=O)N1CCC2(CC1)CN(S(C)(=O)=O)c1ccccc12`, the Potency entry is “inactive”.

Take `OC(CCN1CCCCC1)(c1ccccc1)C1CC2C=CC1C2` (stereo not drawn): the Potency result is “inactive”.

As for `NC(N)=NC(=O)c1nc(Cl)c(N)nc1N`, the Potency was 25.9 µM (active).

With `COc1ccc(CC2=NN3C([C@@H](CCc4ccccc4)[C@@H](C)O)=NC(C)C3C(=O)N2)cc1OC` (stereo partly drawn), the Potency entry was “inactive”.

Regarding `CCOc1ccc(Cc2cc([C@@H]3O[C@H](CO)[C@@H](O)[C@H](O)[C@@H]3O)ccc2Cl)cc1`, the Potency result was “inactive”.

Take `CCOc1cc(N2CCC(O)CC2)ccc1Nc1ncc2c(n1)N(C)c1ccccc1C(=O)N2C`: the Potency was 18.4 µM (active).

With `CC[C@H](Nc1ncnc2nc[nH]c12)c1nc2cccc(F)c2c(=O)n1-c1ccccc1`, the activity change, negative = cytotoxicity is 3.11% [at 9.29 µM] (inactive).

On to `CNC(=O)c1ccc(C)c(-n2c(C)cc(OCc3ccc(F)cc3F)c(Br)c2=O)c1`, for which the Potency result was “inactive”.

For `Cc1cc2c(C(C)C)c(O)c(O)c(C=O)c2c(O)c1-c1c(C)cc2c(C(C)C)c(O)c(O)c(C=O)c2c1O`, the Potency is 11.8 µM (active).

`C/C(=C\C(=O)Nc1ccccc1C(=O)O)c1ccc2ccccc2c1`: the Potency entry was “inactive”.

With `CNCc1ccc(-c2[nH]c3cc(F)cc4c3c2CCNC4=O)cc1`, the Potency result is “inactive”.

Turning to `CCC(C)(C)C(=O)O[C@H]1C[C@@H](C)C=C2C=C[C@H](C)[C@H](CC[C@@H]3C[C@@H](O)CC(=O)O3)[C@H]21`, the Potency is 16.6 µM (active).

For `CO[C@@H]1[C@H](N(C)C(=O)c2ccccc2)C[C@H]2O[C@]1(C)n1c3ccccc3c3c4c(c5c6ccccc6n2c5c31)C(=O)NC4`, the Potency was 1.48 µM (active) and 1.3 µM (active).

Turning to `Cc1ccnc(NS(=O)(=O)c2ccc(NC(=O)Nc3ccc(S(=O)(=O)Nc4nccc(C)n4)cc3)cc2)n1`, the Potency is 14.8 µM (active) and inactive.

Consider `Cc1cn[nH]c1`, for which the Potency entry is “inactive”.

`NC(=O)c1cnccn1`: the Potency entry was “inactive”.

On to `C[C@@H]1CN(Cc2ccc(F)cc2)[C@@H](C)CN1C(=O)c1cc2c(C(=O)C(=O)N(C)C)cn(C)c2cc1Cl`, for which the Potency result is “inactive”.

`O=C(c1cc(Cc2n[nH]c(=O)c3ccccc23)ccc1F)N1CCN(C(=O)C2CC2)CC1`: the Potency result is “inactive”.

Regarding `CC(C=CC1=C(C)CCCC1(C)C)=CC=CC(C)=CC(=O)O`, the Potency entry is “inactive”.

With `N#CC[C@H](C1CCCC1)n1cc(-c2ncnc3[nH]ccc23)cn1`, the Potency is 26.4 µM (active).

(Values after PubChem BioAssay (NCATS).)
